The source made the active and inactive calls. The calls were made as follows: active = hit-call score of the fitted dose curve at least 0.9, where 1 is the maximum; inactive = score below 0.9.

The target in the assay is Retinoic acid receptor alpha (Homo sapiens) (UniProt P10276). Kind of assay: ATG_DR5_RAR_CIS: Attagene CIS-FACTORIAL HepG2 Assay for human Retinoic Acid Receptor Alpha (RARE), DR5 submotif (AID 2282934).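 As to AC50: reporter responds to endogenous RAR alpha beta and gamma in HepG2 not RARA alone.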 The following applies: HepG2 Attagene cis-factorial RARE DR5 reporter, mRNA; actives raise or lower the signal. On the procedure: ATG_CIS is a cell-based, multiplexed-readout assay that uses HepG2, a human liver cell line, with measurements taken at 24 hours after chemical dosing in a 24-well plate.ATG_DR5_RAR_CIS is one of 52 assay component(s) measured or calculated from the ATG_CIS assay. It is designed to make measurements of mRNA induction, a form of inducible reporter, as detected with fluorescence intensity signals by Reverse transcription polymerase chain reaction (RT-PCR) and Capillary electrophoresis technology.Data from the assay component ATG_DR5_RAR_CIS was analyzed into 1 assay endpoint. This assay endpoint, ATG_DR5_CIS, was analyzed with bidirectional fitting relative to DMSO as the negative control and baseline of activity. Using a type of inducible reporter, measures of mRNA for gain or loss-of-signal activity can be used to understand the reporter gene at the transcription factor-level as they relate to the gene RARA and RARB and RARG. Furthermore, this assay endpoint can be referred to as a primary readout, because this assay has produced multiple assay endpoints where this one serves a reporter gene function. To generalize the intended target to other relatable targets, this assay endpoint is annotated to the nuclear receptor intended target family, where the subfamily is non-steroidal.
Retinoic acid receptor alpha (Homo sapiens), sequence (P10276 whole entry, looked up): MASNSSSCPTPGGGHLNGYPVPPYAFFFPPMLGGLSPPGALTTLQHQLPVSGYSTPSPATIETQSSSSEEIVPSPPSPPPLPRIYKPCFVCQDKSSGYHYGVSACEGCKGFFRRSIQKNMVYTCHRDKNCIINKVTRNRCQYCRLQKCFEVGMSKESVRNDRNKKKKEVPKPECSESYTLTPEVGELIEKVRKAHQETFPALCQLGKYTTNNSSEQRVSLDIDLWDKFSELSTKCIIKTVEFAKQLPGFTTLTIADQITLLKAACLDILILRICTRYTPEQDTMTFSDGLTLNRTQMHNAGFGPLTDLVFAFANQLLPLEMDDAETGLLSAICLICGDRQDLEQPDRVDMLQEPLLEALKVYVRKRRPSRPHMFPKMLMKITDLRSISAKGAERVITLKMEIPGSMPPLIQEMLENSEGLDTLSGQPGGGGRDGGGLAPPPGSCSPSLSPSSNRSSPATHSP
Human liver HepG2 cells are transiently transfected with multiple reporter transcription units (MRTUs) in 6-well plates using FuGene 6 reagent (Roche; 3 ml FuGene/1 mg DNA). The MRTU constructs are regulated by a cis-regulating element (promoter). […] A major difference between the CIS and TRANS system is that in CIS activities of endogenous TFs are measured, whereas the TRANS assay evaluates changes in activities of exogenous, chimeric NR-Gal4 proteins. […] At the end of 24 hour incubation, total RNA was isolated using TriZol reagent (Invitrogen). The isolated RNA is then reverse-transcribed using oligo(dT) primer and Mo-MLV reverse transcriptase (Invitrogen) with DNAse I (Ambion) treatment for 30 min. The one-tenth of the produced cDNA was amplified by PCR using Taq DNA polymerase (Invitrogen) and two reporter sequence-specific primers. The PCR products were fluorescently labeled by primer extension with 6-arboxyfluorescein (6-FAM) 5'-labeled reporter sequence-specific primer (2 min at 95 C, 20 s at 68 C and 10 min at 72 C) and these products were digested with 5U of HpaI (New England Biolabs) for 2h at 37 C. The fragments were purified using Qiaquick PCR columns (Qiagen), analyzed on an ABI 3130xL genetic analyzer (Applied Biosystems) with peak positions identified by using a set of X-rhodamine (ROX)-labeled MapMarker1000 molecular weight standards (BioVentures). The raw capillary electrophoresis data was processed using Attagraph software (Attagene).
Consider `Oc1ccccc1O`, for which the call was inactive. Same read-out and setting: under `CC(=O)OC1CC(C)OC(C)O1` (centres undefined) stands “inactive”; under `CC(COCC(C)OC(=O)c1ccccc1)OC(=O)c1ccccc1` (centres undefined), “inactive”. `Cc1ccc(-c2cc(C(F)(F)F)nn2-c2ccc(S(N)(=O)=O)cc2)cc1`: the result was inactive. The term AC50 denotes the concentration giving half of the maximal activity seen. For `O=C1OC(c2ccc(O)cc2)(c2ccc(O)cc2)c2ccccc21`, the AC50 is 4.2 µM (active). Take `CC(C)c1cccc(C(C)C)c1NC(=O)NS(=O)(=O)c1cc(C(C)(C)O)co1`: the outcome was inactive.

Regarding `NC1CCCCC1`, the call was inactive. For `O=Cc1ccccc1C=O`, the compound was classed as inactive. For the compound `O=C(O)CN(CC(=O)O)CC(=O)O`, the compound was classed as inactive.

On to `O=NO`, for which the result was inactive. The same measure, in the same setting: under `Oc1ccc(O)cc1` stands “inactive”. Turning to `O=[Si]=O`, the call was inactive.

`COC(=O)CCCC(=O)OC`: the compound was called inactive. `CCCCOC(=O)CCCCC(=O)OCCCC`: the outcome was inactive. On to `O=C(N[C@@H](c1ccccc1)[C@@H]1CCCCN1)c1cccc(C(F)(F)F)c1Cl`, for which the AC50 is 20.9 µM (active). For the compound `CC(C)COC(=O)CCCCC(=O)OCC(C)C`, the result was inactive. Turning to `Cn1cnc2c1c(=O)[nH]c(=O)n2C`, the compound was called inactive. Consider `S=c1[nH]c2ccccc2s1`, for which the call was inactive. On the same count and under the same terms, under `Cc1cc(Cc2ccc(N)c(C)c2)ccc1N` stands “inactive”. As for `CCCCCCC(C=O)=Cc1ccccc1`, the compound was classed as inactive. As for `CC(C)c1cccc(C(C)C)c1`, the compound was classed as inactive. As for `N[C@@H](Cc1c[nH]c2ccccc12)C(=O)O`, the outcome was inactive. Same read-out and setting: in the case of `CCCC(=O)O` it was “inactive”. Same read-out and setting: in the case of `O=C(Oc1ccccc1)c1cccc(C(=O)Oc2ccccc2)c1` it was “inactive”; in that of `CC(=O)[C@@]1(O)CC[C@H]2[C@@H]3CCC4=CC(=O)CC[C@]4(C)[C@H]3CC[C@@]21C`, “inactive”.

In the case of `CC(C)OC(=O)C(C)(C)Oc1ccc(C(=O)c2ccc(Cl)cc2)cc1`, the compound was classed as inactive.

Consider `CC(C)(C)c1ccccc1`, for which the compound was called inactive.

Turning to `Nc1nc(=S)c2[nH]cnc2[nH]1`, the call was inactive. For `O=C(NS(=O)(=O)/C=C/c1cccs1)c1ccc(F)cc1Br`, the compound was classed as inactive. For `CC(N)=O`, the result was inactive. As to `NC=O`, the compound was called inactive. In the case of `CC(C)(O)c1ccc(CNC(=O)c2cccnc2Oc2ccc(F)cc2)cc1`, the result was inactive. With `CCN(CC)CCOc1ccc(C(=C(Cl)c2ccccc2)c2ccccc2)cc1`, the result was inactive. Consider `CCCCCCCCCCCCCCCCO`, for which the AC50 was 100 µM (active).

These data come from PubChem BioAssay (EPA / NIEHS).
